High-throughput results deposited in PubChem by several laboratories.
In the library only some 4.6% were active in any assay of this set; here they are far more common.
tim23-1 inh: tim23-1 yeast growth inhibition | S. cerevisiae tim23-1 growth, BacTiter-Glo luminescence, 24 h | AID 463212 | inhibition, % at 20 µM | 330,000 compounds, 1.3% hits;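 active = growth inhibition of the mutant yeast at or above 50%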;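 note: temperature-sensitive mutant grown at 25 °C; plate controls were DMSO-treated mutant yeast for no effect and medium wells lacking yeast for full effect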
PfHsp90 set2: growth inhibition of yeast expressing Plasmodium Hsp90; 310,000 compounds, 0.32% hits; S. cerevisiae expressing PfHsp90, BacTiter-Glo ATP, 48 h; yeast lacking PDR1 and PDR3 efflux regulators; inhibition, % at 9.4 µM;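 active = every replicate shows inhibition above about 80%, whatever the replicate mean, limit read from the data; inconclusive = mean inhibition reaches the set limit but some replicate falls short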;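 note: 0% = DMSO neutral controls and 100% = 20 µM radicicol positive controls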
NLRP3 yeast inh: blocks the NALP3 inflammasome reconstituted in yeast; Yeast reconstituted NLRP3/ASC/caspase-1, beta-gal luminescence, 24 h; inhibition, % at 10 µM; 330,000 compounds, 0.39% hits; AID 2825;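 active = inhibition of 50% or more; inactive = inhibition below 50%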;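 note: plate controls were induced DMSO wells for no effect and uninduced yeast grown without galactose for full effect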
tim10-1 inh: inhibits growth of tim10-1 mutant yeast; S. cerevisiae tim10-1 ts strain growth, BacTiter-Glo, 24 h; 330,000 compounds, 2.2% hits; AID 463190; inhibition, % at 20 µM;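 active = inhibition of at least 40%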;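 note: mutant grown at 25 °C; 0% = DMSO wells with yeast and 100% = wells holding no yeast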
SKKanGAS inh: SKKanGAS growth inhibition. S. pyogenes SKKanGAS, kanamycin growth, BacTiter-Glo, 6 h. 300,000 compounds, 1.3% hits. inhibition, % at 7.5 µM;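 active = mean replicate score, as percent of positive control median, at least 50; inconclusive = mean below 50 but one replicate at or above 50; inactive = mean and every replicate below 50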;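 note: strain carries kanamycin resistance gene driven by streptokinase promoter and grows in 40 µg/ml kanamycin; loss of luminescence reflects streptokinase promoter inhibition or plain growth inhibition; 0% = median of DMSO wells and 100% = positive control at its reference dose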
TIM10 inh: growth inhibitors of TIM10 yeast strain; inhibition, % at 10 µM; 330,000 compounds, 1.4% hits; S. cerevisiae TIM10 strain growth, BacTiter-Glo luminescence, 24 h;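 active = inhibition of 40% or more at the single tested concentration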;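 note: wild-type TIM10 isogenic control strain grown at permissive 25 °C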
TIM10 conf: TIM10 yeast growth inhibition, confirmed; S. cerevisiae tim10 strain growth, BacTiter-Glo luminescence, 24 h; inhibition, % at 10 µM; 4,600 compounds, 63% hits; shares compounds with TIM10 inh;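 active = inhibition of yeast growth at or above a set limit in either of two replicates at 10 µM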;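 note: this counterscreen used the strain with wild-type TIM10; 0% = yeast with DMSO and 100% = medium wells lacking yeast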
Active calls of the source: *; ? = inconclusive; / = not tested or not shown.

SMILES	tim23-1 inh	PfHsp90 set2	NLRP3 yeast inh	tim10-1 inh	SKKanGAS inh	TIM10 inh	TIM10 conf
CCN(CC(=O)Nc1ccccc1C(F)(F)F)C(=O)Cc1ccccc1	18.1	31.9	14.0	19.4	-0.3	-1.5	/
C=CCN1C=C/C(=C\C=C(C#N)C#N)c2ccccc21	26.2	2.3	13.0	37.0	19.1	39.2	/
O=C(NC1CC(=O)N(c2cccc(F)c2)C1)C(=O)c1c[nH]c2ccccc12 (stereo not given)	-10.7	/	-4.5	-3.6	-5.7	96.5*	-1.9
N/C(=N\OC(=O)CCCOc1ccccc1)c1ccncc1	13.4	14.9	5.5	10.8	6.5	-3.0	/
C=CCN(C(=O)c1csnn1)C(C(=O)NC1CCCCC1)c1ccc(F)cc1 (stereo not given)	18.8	1.5	20.1	4.1	-1.3	-8.7	/
COc1cccc(N2CCN(C(=O)c3ccc4nc(N5CCC(C)CC5)sc4c3)CC2)c1	39.1	/	16.5	31.0	21.6	41.6*	41.9*
c1ccc(-n2nnnc2Sc2ncnc3sc4c(c23)CCCC4)cc1	22.0	-8.2	3.6	34.0	6.2	43.9*	22.6
O=C(Nc1ccc(Cl)cc1)N1CCC(c2nc(-c3ccc(F)cc3)no2)CC1	20.2	7.7	38.3	32.0	12.0	48.4*	9.5
Cc1csc(Nc2nc(N)c(C(=O)Nc3ccccc3)o2)n1	46.7	10.1	9.2	-16.6	-6.4	43.3*	29.5
Cc1ccc(-n2nc(-c3ccc(OC(F)(F)F)cc3)cc2N)cc1C	15.5	/	18.7	12.2	6.6	13.8	/
Cc1nn(Cc2c(Cl)cccc2Cl)c(C)c1N	4.2	16.6	4.3	13.8	0.9	-2.9	/
O=C(Cn1cnc2c(oc3ccccc32)c1=O)c1ccccc1	42.1	/	48.8	16.4	-3.9	48.9*	29.1
O=C(Nc1nccs1)c1cn(-c2ccccc2)nc1-c1ccncc1	20.6	3.1	9.2	22.3	4.1	5.1	/
O=S(=O)(c1cccc(-c2nnc(SCc3nc4ccccc4s3)o2)c1)N1CCOCC1	3.1	24.7	0.8	22.4	0.5	43.3*	13.5
Oc1ccc(Br)cc1/C=N/n1c(C2CCCCC2)n[nH]c1=S	49.8	-16.4	1.6	-2.6	-0.6	44.4*	56.5*
CC(=O)Nn1cnc2c(c1=O)C1(CCCC1)Cc1ccccc1-2	20.0	9.5	6.2	13.9	/	36.7	/
CN1/C(=C\C(=S)NC(=O)c2ccc([N+](=O)[O-])cc2)C(C)(C)c2ccccc21	-2.9	2.9	22.8	12.3	3.5	9.4	/
O=C(c1ccccc1O)N1N=C(c2ccccc2)CC1(O)C(F)(F)F (stereo not given)	33.7	16.2	-5.7	29.1	-2.0	45.9*	4.4
O=C(NC1CCCCCC1)c1cc(S(=O)(=O)N2CCOCC2)ccc1N1CCCCC1	23.7	/	6.9	23.3	0.0	43.7*	31.4
CCCc1ccc(Oc2c(-c3ccc(O)c(C)c3O)n[nH]c2C)cc1	-296.6	7.5	22.7	-80.5	95.3*	62.9*	73.2*
S=c1[nH]nc(-c2ccc(Br)o2)n1Cc1ccccc1	46.2	-0.1	-14.9	37.9	3.9	46.1*	34.6*
S=C(NCc1ccco1)Nc1ccc(Cl)c(Cl)c1	44.9	-9.2	29.4	33.9	12.2	46.0*	13.9
COc1ccc(S(=O)(=O)N2CCOC23CCN(S(=O)(=O)c2c(C)cc(C)cc2C)CC3)cc1	18.8	/	29.5	2.4	1.3	-7.1	/
CC(=O)/C=C(\C)N=Nc1c(O)[nH]c2ccccc12	32.8	-10.0	10.4	1.6	-6.8	-2.7	/
O=S(=O)(Nc1cccc2c1ccc1cccn12)c1cccs1	27.7	-29.0	2.2	31.1	33.9	45.2*	2.5
Cc1nc2ccc(NC(=O)c3ccc([N+](=O)[O-])cc3[N+](=O)[O-])cc2s1	39.5	-12.9	4.9	38.5	4.6	42.0*	28.4
O=C1c2ccsc2SCCN1Cc1cccc(Cl)c1	20.6	33.1	39.3	14.5	-4.7	-31.3	/
O=[N+]([O-])c1cc([N+](=O)[O-])c(Oc2cc(Cl)cc(Cl)c2)cc1NN1CCCCC1	15.8	-2.0	-4.6	11.3	/	-2.4	/
